Test results: PubChem BioAssay AID1645882 (National Center for Advancing Translational Sciences (NCATS), 2021)
Several values for one entry are separate records, joined by “and”; a condition that tells them apart may be missing. Identical values can stand only once. In all, about 16,000 compounds went through this assay and about 120 (0.75%) were called active. About 4% were inconclusive and are not listed. The list comes from a sample in which actives are over-represented; it also holds similar structures and randomly drawn compounds. The source holds several records for some structures; these can differ, active in one and inactive in another. Unmarked numbers belong to inactive results. The call rests on the fitted dose curve; in most records, active means well fitted inhibition curve with a large enough effect; inconclusive means small, poorly fitted or top-dose-only effect; inactive means no such curve, though single readings can be large or run the other way.

These molecules were tested against Rap guanine nucleotide exchange factor 3 (Homo sapiens) (UniProt O95398) (assay: Validation qHTS for antagonist of cAMP-regulated guanine nucleotide exchange factor 3 (EPAC1)). Settings: EPAC1 Rap1B-BODIPY-GDP exchange, fluorescence; series mostly up to 150 µM; activity change, negative = inhibition: at the top concentration.
Chain of Rap guanine nucleotide exchange factor 3 (Homo sapiens) (O95398 whole entry, looked up): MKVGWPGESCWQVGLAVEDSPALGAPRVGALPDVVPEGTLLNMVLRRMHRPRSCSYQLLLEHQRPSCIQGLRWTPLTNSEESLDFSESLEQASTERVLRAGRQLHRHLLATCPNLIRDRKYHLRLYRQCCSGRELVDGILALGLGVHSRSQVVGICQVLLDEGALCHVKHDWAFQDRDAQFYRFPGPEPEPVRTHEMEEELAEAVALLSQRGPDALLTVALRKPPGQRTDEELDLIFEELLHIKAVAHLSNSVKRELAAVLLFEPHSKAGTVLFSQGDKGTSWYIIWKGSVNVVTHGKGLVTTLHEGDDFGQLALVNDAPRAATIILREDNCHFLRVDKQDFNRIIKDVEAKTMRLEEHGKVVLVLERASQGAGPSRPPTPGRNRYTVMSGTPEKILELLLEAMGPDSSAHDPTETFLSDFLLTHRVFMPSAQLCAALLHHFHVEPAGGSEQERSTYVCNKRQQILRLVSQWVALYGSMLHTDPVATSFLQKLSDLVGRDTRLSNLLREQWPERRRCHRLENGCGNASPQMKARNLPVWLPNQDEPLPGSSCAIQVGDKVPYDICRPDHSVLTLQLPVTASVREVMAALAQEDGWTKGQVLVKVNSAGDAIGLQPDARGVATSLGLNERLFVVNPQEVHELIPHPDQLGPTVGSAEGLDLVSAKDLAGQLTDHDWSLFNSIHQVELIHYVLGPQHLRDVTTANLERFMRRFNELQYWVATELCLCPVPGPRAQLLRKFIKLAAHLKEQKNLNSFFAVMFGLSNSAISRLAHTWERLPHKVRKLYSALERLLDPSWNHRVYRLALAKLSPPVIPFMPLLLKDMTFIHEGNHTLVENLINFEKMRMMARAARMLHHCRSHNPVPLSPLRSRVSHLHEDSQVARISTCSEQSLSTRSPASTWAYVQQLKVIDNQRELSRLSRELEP
Outline: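 Nucleotide exchange followed as fluorescence loss when BODIPY-GDP leaves Rap1B (480 nm excitation, 540 nm emission), read at 5 min intervals over 30 min. Reaction: 100 nM EPAC1, 250 nM RAP1B-BODIPY-GDP, 50 uM GDP; ATA and DMSO define normalization.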
Further: nearly all actives have a fitted effect of over 75% in size.
Potency means the concentration at half of the fitted maximal effect.
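Wherever activity change, negative = inhibition is given: plate controls were DMSO for no effect and ATA control for full effect.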

| Structure (SMILES) | activity change, negative = inhibition | Potency |
| --- | --- | --- |
| CCCCCCCCCCCCCC[N+](C)(C)C | 19.7% |  |
| CCOC(=O)Cc1cccc(-c2cc(CCCCCCc3ccc(O[C@H]4O[C@H](COC(C)=O)[C@@H](OC(C)=O)[C@H](OC(C)=O)[C@@H]4OC(C)=O)c(-c4cccc(CC(=O)OCC)c4)c3)ccc2O[C@H]2O[C@H](COC(C)=O)[C@@H](OC(C)=O)[C@H](OC(C)=O)[C@@H]2OC(C)=O)c1 | 16.7% |  |
| Cc1cc(C)cc(C(=O)N(C)[C@H](Cc2ccc(-c3ccccc3)cc2)C(=O)N[C@@H](Cc2c[nH]c3ccccc23)C(=O)O)c1 |  | 112 µM (active) |
| C[N+](C)(CCCCCC[N+](C)(C)C1c2ccccc2-c2ccccc21)C1c2ccccc2-c2ccccc21 | 25.9% |  |
| Nc1ncnc2c1nc(Br)n2C1OC(CO)C(O)C1O (centres undefined) | 8.26% |  |
| CCC1CN(CCNC(=O)c2ccccc2-n2cccn2)Cc2cc(OC)ccc2O1 (centres undefined) | 21.6% |  |
| CCN1CCN(C(=O)c2sc3ncnc(NCC4CCCO4)c3c2C)CC1 (centres undefined) | 16.7% |  |
| O=C(Nc1ccc(S(=O)(=O)N2CCOCC2)cc1)c1cc(Cl)ccc1NS(=O)(=O)c1ccc(Cl)s1 |  | 112 µM (active) |
| Cc1cccc(CN2CCc3nnc(C(C)NC(=O)C4CCOCC4)n3CC2)c1 (centres undefined) | 12% |  |
| CN1CCN(CCCN2c3ccccc3Sc3ccccc32)CC1 | 26.3% |  |
| Nc1ccc(O)cc1 | -22.7% [at 320 µM] |  |
| Nc1ncnc2c1nc(Cl)n2C1OC(CO)C(O)C1O (centres undefined) | 19.2% |  |
| Cc1cnc(-n2ncc(C(=O)NCC3COCCO3)c2C2CC2)nc1-c1cccs1 (centres undefined) | 9.72% |  |
| CCCCC(CC)COS(=O)(=O)O (centres undefined) | -7.64% |  |
| CCCCC(CC)COC(=O)CC(C(=O)OCC(CC)CCCC)S(=O)(=O)O (centres undefined) |  | 56.2 µM (active) and 25.1 µM (active) |
| CC1(COc2ccc(CC3SC(=O)NC3=O)cc2)CCCCC1 (centres undefined) | 12.3% [at 15.3 µM] | 35.5 µM (active) |
| Cc1cc(C)n(-c2cccc(C(=O)NCC3Cc4cccc(-c5cccnc5)c4O3)c2)n1 (centres undefined) |  | inactive |
| CCC(C(=O)NC(N)=O)c1ccccc1 (centres undefined) | 5.14% |  |
| COc1ccc(-c2nc3cc(C)ccc3cc2CN(C(=O)c2ccc(C)s2)C2CC2)cc1OC | 4.33% |  |

| Structure (SMILES) | activity change, negative = inhibition | Potency |
| --- | --- | --- |
| c1ccc(Cc2nnc3n2CCN(Cc2cnc(-c4ccccc4)s2)CC3)cc1 | 20.3% |  |
| O=C(Nc1cccc(C(=O)Nc2ccc(S(=O)(=O)O)c3cc(S(=O)(=O)O)cc(S(=O)(=O)O)c23)c1)Nc1cccc(C(=O)Nc2ccc(S(=O)(=O)O)c3cc(S(=O)(=O)O)cc(S(=O)(=O)O)c23)c1 |  | 25.1 µM (active) |
| O=C(O)CCCc1ccccc1 | 13.7% |  |
| CN(C)c1ccc(/C=C/c2ccnc3ccc4ccccc4c23)cc1 |  | 100 µM (active) |
| COc1cc(N)c(N)cc1OC | 22.6% |  |
| CC(C)=CCc1c2c(c(O)c3c(=O)c(O)c(-c4ccccc4)oc13)C=CC(C)(C)O2 | 13.9% |  |
| [N-]=[N+]=Nc1nc2c(N)ncnc2n1C1OC(CO)C(O)C1O (centres undefined) | -15.6% |  |
| O=C1C=CC2=C3c4cc(O)c(O)cc4C[C@]3(O)COC2=C1 |  | inactive |
| c1csc(CNc2ncncc2-c2ccoc2)c1 | 7.04% |  |
| Nc1nc2c(nc(Sc3ccc(Cl)cc3)n2C2OC(CO)C(O)C2O)c(=O)[nH]1 (centres undefined) | 19.8% |  |
| CCN1CCCC1CNC(=O)c1cnn(-c2ncc3c(n2)-c2ccc(OC)cc2CC3)c1C1CC1 (centres undefined) | 12.9% |  |
| CCC1CN(CCNC(=O)c2cc(C(C)C)nn2C)Cc2cc(OC)ccc2O1 (centres undefined) | 4.19% |  |
| N#C/C(=C\c1ccc(O)c(O)c1)C(=O)c1ccc(O)c(O)c1 |  | inactive |
| O=C1CC[C@@H](CN(Cc2cccnc2)C2CCN(c3ccc(NC(=O)c4cnccn4)cc3)CC2)N1 | -4.84% |  |
| Cc1c(C(=O)N(C)C(C)C)sc2ncnc(NCCCN3CCOCC3)c12 | 14.4% |  |
| Oc1c(Cl)cc(Cl)c2cccnc12 | 7.71% |  |
| COc1cc(OC)c(/C=C/c2ccc3ccccc3n2)c(OC)c1 | 11.9% |  |
| CCc1oc2ccccc2c1C(=O)c1cc(Br)c(O)c(Br)c1 |  | 100 µM (active) |
| O=C(/C=C\c1ccc(O)c(O)c1)O[C@@H](Cc1ccc(O)c(O)c1)C(=O)O | 11% |  |
